Sm TGR inh: blocks Schistosoma mansoni thioredoxin glutathione reductase. Q962Y6. purified TGR, DTNB reduction, TNB absorbance 405 nm. Potency, µM (highest dose often 114 µM), usual class: inhibitors. 360,000 tested, 3% active. AID 485364; active means well fitted inhibition curve with a large enough effect; inconclusive means small, poorly fitted or top-dose-only effect; inactive means no such curve, though single readings can be large or run the other way; further: nearly all actives have a fitted effect of over 60% in size
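Kinetic colorimetric format: TGR-catalysed, NADPH-driven DTNB reduction monitored via TNB absorbance. Enzyme dispensed at 20 nM; compound exposure 15 min at room temperature before reaction start.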
Shiga toxin inh: inhibitors of Shiga toxin in Vero cells; Vero cells, Shiga toxin protein synthesis inhibition reporter; inhibition, % at 38.7 µM; 290,000 tested, 9.2% active; AID 2315; in the data active means inhibition mostly above about 28%, no sharp cut-off; inactive means mostly below about 43%
FMDV antiviral: antivirals against foot and mouth disease virus | FMDV antiviral cell-based qHTS | Potency, µM (series often up to 57.9 µM), hits mostly inhibitors | 410,000 tested, 1.2% active | AID 1159524; calls by dose curve; tested in HEK293T cells; further: read-out not given here; nearly all actives have a fitted effect of over 45% in size
CHX counter: counter-screen hit for Shiga toxin inhibitors, cycloheximide; cell reporter, cycloheximide protein synthesis inhibition counterscreen; max response, %; 300,000 tested, 12% active; AID 2314; in the data active means max response mostly above about 13%, no sharp cut-off; inactive means mostly below about 14%; further: read at 38.3 µM for the half of the compounds with a filed dose
Large screens that a line does not name were inactive. An excerpt weighted towards active compounds, which were near 12% of everything screened.

COCCn1c(CNC(=O)c2cc(OC)c(OC)c(OC)c2)nc2cccnc21	none (no result: Shiga toxin inh, CHX counter)
COc1nc(NC(C)C)nc(N(C#N)CN2C(=O)c3ccccc3S2(=O)=O)n1	FMDV antiviral inconclusive
Clc1ccc(SCc2cn3cccnc3n2)cc1	Shiga toxin inh 97, CHX counter 27 (no result: FMDV antiviral)
Cc1csc(NC(=O)c2ccc[nH]c2=O)n1	CHX counter 36 (no result: Shiga toxin inh)
Cc1nnc(SCC(=O)NC2CCCC2)n1C(C)C	CHX counter 20.3
Nc1cc(N)nc(SCC(=O)N2CCc3ccccc32)n1	Shiga toxin inh 58, CHX counter 30
Fc1ccc(C2=CC(c3ccc(Br)o3)n3ncnc3N2)cc1 (stereo not given)	Sm TGR inh 20µM
O=C(C1=C[C@H](C2CCCCC2)C[C@H](OCCCCO)O1)N1CCN(Cc2ccccc2)CC1	Sm TGR inh 35µM
CCOC(=O)c1ccc(Nc2nnc(C)c3ccccc23)cc1	Sm TGR inh inconclusive, Shiga toxin inh 56, CHX counter 20
CC(=O)N1CCN(c2ccc(NC(=O)c3cccc(Cl)c3Cl)cc2)CC1	none
COc1ccc(NC2CC(=O)N(c3ccccc3)C2=O)cc1 (stereo not given)	Sm TGR inh inconclusive
O=C(Cc1ccccc1)N/N=C/c1cc2c(cc1Cl)OCO2	Shiga toxin inh 85, CHX counter 35
COc1ccc(NC(=O)C(c2cc3c(cc2[N+](=O)[O-])OCO3)N(C)c2ccccc2)cc1 (stereo not given)	CHX counter 19
c1ccc(NCC2OCc3ccccc3CO2)cc1	Shiga toxin inh 98, CHX counter 43
C=CCOc1cccc(/C=C/c2nc3ccccc3c(=O)[nH]2)c1	Shiga toxin inh 71.0, CHX counter 41.0
CCCCNC(=O)CCCN1C(=O)c2ccccc2Sc2ncccc21	none (no result: Shiga toxin inh, CHX counter)
COC(=O)c1ccc(COc2ccccc2/C=C(\C#N)C(=O)Nc2ccc(C)cc2)cc1	Shiga toxin inh 99, CHX counter 87
O=C(CSc1ccc(-c2ccc(Cl)cc2)nn1)N1CCCc2ccccc21	FMDV antiviral inconclusive, CHX counter 13
Cc1ccc(/C=C2\SC(=S)N(CCCC(=O)Nc3ccccc3C(=O)O)C2=O)cc1	FMDV antiviral inconclusive
CCc1ccc(Oc2c(C(F)(F)F)oc3c(CN4CCCC(C)C4)c(O)ccc3c2=O)cc1 (stereo not given)	none (no result: Shiga toxin inh, CHX counter)
O=C(N/N=C/c1c[nH]c2ccccc12)c1cc(-c2cccc3ccccc23)n[nH]1	CHX counter 19
COc1ccc(-c2c(C)nn3c(C(F)(F)F)cc(-c4ccccc4)nc23)cc1	none (no result: Shiga toxin inh, CHX counter)
O=C(N/N=C/c1ccncc1)c1cccs1	Shiga toxin inh 91, CHX counter 52
O=C1CC(N2CCN(S(=O)(=O)c3ccccc3)CC2)C(=O)N1c1ccccc1 (stereo not given)	Sm TGR inh 50µM
O=C(NN=Cc1cccc([N+](=O)[O-])c1)c1cccc2ccccc12	none (no result: Sm TGR inh, Shiga toxin inh, CHX counter)
CCC(=O)N1c2ccccc2CC1C(=O)NCCc1ccccc1 (stereo not given)	none (no result: Shiga toxin inh, CHX counter)
COc1ccc2c(c1)c1c(c(=O)n(-c3ccc(C)cc3)c(=O)n1CC(=O)Nc1cc(C)ccc1C)n2C	none (no result: Shiga toxin inh, CHX counter)
COc1ccc(CCC(=O)NNC(=O)c2cccs2)cc1	none (no result: Shiga toxin inh, CHX counter)
Cc1ccc(-n2cc(C(=O)OCc3ccc(Cl)cc3)c3ccccc3c2=O)cc1	none (no result: Shiga toxin inh, CHX counter)
COc1ccccc1C(=O)Nc1ccc(NC(=O)C2CCCCC2)nc1	none
Cc1ccc(NC(=O)CN2C(=O)c3cccnc3Oc3ccc(Cl)cc32)cc1	none (no result: Shiga toxin inh, CHX counter)
Cc1cc(Cl)ccc1NC(=O)CN1C(=O)COc2ccc(S(=O)(=O)Nc3ccccc3)cc21	none (no result: Shiga toxin inh, CHX counter)
Cc1ccc(/C=N/c2sc3c(c2C(N)=O)CCCC3)o1	Sm TGR inh 22.4µM, Shiga toxin inh 59.8, CHX counter 36.7
Cc1ccc(-c2cc(C(=O)N3CCN(c4ncccn4)CC3)c3cc(Br)ccc3n2)o1	Sm TGR inh 7.08µM
COc1ccc(N2CCN(c3ccc(N)cc3C#N)CC2)cc1	none
CCCCCn1c2c(c(=N)c3ccccc31)CCC2	none
COc1ccc(S(=O)(=O)Nc2cccc3cccnc23)c([N+](=O)[O-])c1	none (no result: Sm TGR inh, FMDV antiviral)
Cc1ccc2nc(NC(=O)c3ccc(Br)o3)sc2c1	Shiga toxin inh 95, CHX counter 45
COCCn1c(C)cc(/C=C(\C#N)C(=O)OC(C)C(=O)Nc2ccc(NC(C)=O)cc2)c1C (stereo not given)	none (no result: Shiga toxin inh, CHX counter)
CC(=O)N1c2ccccc2NC2=C(C(=O)CCC2)C1c1ccco1 (stereo not given)	Sm TGR inh 35µM
O=C(NCC1CCCO1)c1ccccc1 (stereo not given)	none
O=C(Nc1cccc(S(=O)(=O)N2CCCCC2)c1)c1ccc2ccccc2n1	CHX counter 25
CC(=O)NC(=O)NC1OC(=O)C(Cl)=C1Cl (stereo not given)	Sm TGR inh 3.5µM, FMDV antiviral inconclusive
CCOC(=O)C1CCC(CN(Cc2cccc(Br)c2)S(=O)(=O)c2ccc(Cl)cc2)CC1 (stereo not given)	none (no result: Shiga toxin inh, CHX counter)
C/C(=N\Nc1nccnc1Cl)c1ccc(Br)cc1	Shiga toxin inh 78, CHX counter 30
Cc1ccc(OC(=O)c2cc(-c3ccc4c(c3)OCCO4)on2)c(C)c1	none (no result: Shiga toxin inh, CHX counter)
O=C(CCN1C(=O)c2ccccc2C1=O)N1CCN(c2ccccc2)CC1	none
CC(=O)Nc1ccc2nc(CN3CCN(Cc4ccc(F)cc4)C(CCO)C3)ccc2c1 (stereo not given)	Sm TGR inh 25µM
CCOC(=O)[C@]12Cc3c(cc(OC)c(OC)c3OC)[C@H]1N(C)C(=O)c1cc(OC)ccc12	FMDV antiviral 10µM (no result: Sm TGR inh, Shiga toxin inh, CHX counter)
CC(=O)CC(C)(C)Nc1nc2ccc([N+](=O)[O-])cc2o1	none
Cc1ccc(-c2nc3cccnc3s2)cc1NS(=O)(=O)c1cccs1	Shiga toxin inh 38.3, CHX counter 19.4
COc1ccc2c(c1)C1(Nc3ccccc3C(=O)N1c1ccccc1)C(=O)N2 (stereo not given)	none (no result: FMDV antiviral)
COc1cccc(Cn2c(=O)c(-c3cc(F)cc(F)c3)nc3cnc(N4CCNCC4)nc32)c1	none (no result: Sm TGR inh, Shiga toxin inh, CHX counter)
CCOc1ccc(CNC(=S)N/N=C\c2ccc([N+](=O)[O-])cc2)cc1	CHX counter 11.7
CC(C)c1ccc(C(=O)NNC(=O)C2CC=CCC2C(=O)O)cc1 (stereo not given)	Shiga toxin inh 64.1, CHX counter 28.4
CC(C)(C)c1ccc(C2=CC(c3ccccc3F)n3ncnc3N2)cc1 (stereo not given)	none (no result: Sm TGR inh, Shiga toxin inh, CHX counter)
Cn1cc(-c2nnc(-c3ccccc3)o2)c2ccccc21	Shiga toxin inh 146, CHX counter 59
COc1ccccc1NC(=O)c1sc2nc(C)c(C(=O)Nc3ccc(C)cc3C)c(-c3ccco3)c2c1N	none
CCOc1ccc(C2C=C(c3ccc(F)cc3)Nc3ncnn32)cc1 (stereo not given)	Sm TGR inh 28.2µM
O=C(Nc1nc2c(s1)CCCC2)c1cc2n(n1)C(C(F)(F)F)CC(C1CC1)N2 (stereo not given)	CHX counter 19
COc1ccc(Nc2cc(C)c3ccc(O)cc3n2)cc1	Shiga toxin inh 52, CHX counter 46
COc1ccc(C)cc1NC(=O)CSc1nc(=O)n(Cc2ccco2)c2c1CCC2	Sm TGR inh 35.5µM, FMDV antiviral inconclusive (no result: Shiga toxin inh, CHX counter)
O=C(Nc1ccccn1)c1ccccc1	none (no result: Sm TGR inh, Shiga toxin inh, CHX counter)
COc1ccc(C2Oc3cc(OC)cc(OC)c3CC2O)cc1 (stereo not given)	none (no result: Sm TGR inh, Shiga toxin inh, CHX counter)
COc1cc(/C=C2\N=C(C)OC2=O)cc(OC)c1OC	Sm TGR inh 18µM
Cc1ccc(NC(=O)Cn2cnc3cc([N+](=O)[O-])ccc3c2=O)c(Cl)c1	none
Cc1cc2c(cc3c(SCc4ccc(Cl)cc4)nnc(C)n32)o1	none (no result: Shiga toxin inh, CHX counter)
O=c1c(-c2ccc(O)cc2)coc2c(C3OC(CO)C(O)C(O)C3O)c(O)ccc12 (stereo not given)	none (no result: Sm TGR inh, Shiga toxin inh, CHX counter)
Clc1ccc(C2=NNC(=NCc3ccc4c(c3)OCO4)SC2)cc1	none
